Source: PubChem BioAssay AID720650 (Broad Institute, 2013)
Values without a mark were called inactive. Active and inactive are the calls of the source. The rule behind the calls is not given here.

Assay: Biochemical counterscreen for C difficile toxins, absence of UDPG, inhibitor dose response (AID 720650)
Settings: series mostly up to 19.5 µM

CC(=O)Nc1ccc(S(=O)(=O)N2CCCC(C(=O)O)C2)cc1 (stereo not drawn)
AC50: inactive

Nc1nnn(CC(=O)N/N=C/c2ccc(O)cc2)n1
AC50: 16.5 µM (active)

CCOC(=O)c1cc([N+](=O)[O-])sc1N
AC50: inactive

COC(=O)C(Cc1ccccc1)NC(=O)CSc1nc(C)cc(=O)[nH]1 (stereo not drawn)
AC50: inactive

COc1ccc(/C=C(/C#N)C(=O)Nc2ccc(O)cc2)cc1C(=O)O
AC50: 12.2 µM (active)

O=C(NC(=S)NNS(=O)(=O)c1ccccc1)c1cccnc1
AC50: inactive

COc1ccc2[nH]c3c(=O)n(CCCCC(=O)NCCN4CCCC4)c(=S)[nH]c3c2c1
AC50: 18.5 µM (active)

C=CCN=c1scc(C)n1/N=C/c1ccc(O)c(O)c1
AC50: > 39 µM

S=c1[nH]nc(-c2ccccn2)n1/N=C/c1ccc(Cl)cc1
AC50: inactive

CC(C)NC(=O)N1CC[C@@H]2[C@H]1c1cc(-c3ccc(F)cc3)ccc1N(C)[C@H]2CO
AC50: 6.96 µM (active)

CCC(C)NC(=O)CSc1nc2cc(S(=O)(=O)N3CCOCC3)ccc2n1CC (stereo not drawn)
AC50: inactive

O=P1(Oc2ccccc2)OCCCS1 (stereo not drawn)
AC50: inactive

CC(C)CNC(=O)C(=O)NCC1CCCN1S(=O)(=O)c1cccs1 (stereo not drawn)
AC50: inactive

Nc1ncc(S(=O)(=O)c2ccc([N+](=O)[O-])cc2)s1
AC50: inactive

CCN(CC)S(=O)(=O)c1cc(C(=O)Nc2cccnc2Cl)ccc1Cl
AC50: inactive

CC(=O)Nc1cccc2cc(O)ccc12
AC50: 11.1 µM (active)

CC(OC(=O)[C@@H](NC(=O)OCc1ccccc1)C(C)C)C(=O)Nc1ccc(N2CCOCC2)cc1 (stereo partly drawn)
AC50: inactive

COC(=O)C[C@@H]1CC[C@@H]2[C@H](COC[C@H](O)CN2C(=O)Nc2ccccc2OC)O1
AC50: inactive
